Giardia FBPA inh: blocks Giardia fructose-bisphosphate aldolase activity; A8B2U2; 290,000 compounds, 0.71% hits; AID 2451; Potency, µM (titrated, usually from 59.6 µM), for inactives: top-dose activity, negative = inhibition, hits mostly inhibitors; purified Giardia FBPA; note: potency is the fitted concentration of half-maximal effect; nearly all actives have a fitted effect of over 55% in size
Target sequence (A8B2U2 whole entry, looked up): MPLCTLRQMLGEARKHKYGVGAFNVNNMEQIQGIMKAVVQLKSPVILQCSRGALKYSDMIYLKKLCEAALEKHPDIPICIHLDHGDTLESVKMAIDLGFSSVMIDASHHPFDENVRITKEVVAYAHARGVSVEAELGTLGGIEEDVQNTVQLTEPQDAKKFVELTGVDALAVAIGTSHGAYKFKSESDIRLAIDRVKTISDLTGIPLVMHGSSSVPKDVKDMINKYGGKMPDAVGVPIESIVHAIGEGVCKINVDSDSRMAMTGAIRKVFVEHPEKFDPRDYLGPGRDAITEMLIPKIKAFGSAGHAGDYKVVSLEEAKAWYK
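Giardia FBPA (40 nM reagent) was preincubated 10 min at RT with compound (up to 57.5 uM final), then substrate plus GAPDH/TPI/NAD/arsenate coupling system with diaphorase/resazurin was added; resorufin fluorescence (525/598 nm) was read after 20 min.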
FMDV antiviral: antivirals against foot and mouth disease virus | FMDV antiviral cell-based qHTS | Potency, µM (doses to about 57.9 µM), for the others: top-dose activity change, negative = inhibition, actives largely listed as inhibitors | 410,000 compounds, 1.2% hits | AID 1159524; calls by dose curve; tested in HEK293T cells; note: read-out not given here; potency is the fitted concentration of half-maximal effect; nearly all actives have a fitted effect of over 45% in size
HCV inh: inhibitors of hepatitis C virus infection | Huh7.5.1 HCVcc-Cre infection, luciferase reporter, 44 h | Potency, µM (titrated, usually from 41.8 µM), inactives show top-dose activity change, negative = inhibition, most hits filed as inhibitors | 340,000 compounds, 3.4% hits | AID 651820; note: potency is the fitted concentration of half-maximal effect
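Whole-lifecycle infectious HCVcc-Cre system; cells 1,000/well, compound then virus (~0.5 moi) added 4 h after plating, 44 h culture. Luciferase read 15 sec following 15 min substrate incubation, room temp.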
VACV mCherry inh: vaccinia inhibition (mCherry reporter); Vaccinia virus mCherry reporter infection, fluorescence; Potency, µM (doses to about 36.5 µM), for the others: at the highest dose activity change, negative = inhibition, actives largely listed as inhibitors; 310,000 compounds, 0.63% hits; calls by dose curve; tested in A549 cells; note: potency is the fitted concentration of half-maximal effect; nearly all actives have a fitted effect of over 35% in size
VACV Venus inh: vaccinia inhibition (Venus reporter) | Vaccinia virus Venus reporter expression, fluorescence | AID 720580 | Potency, µM (series often up to 36.5 µM), for the others: top-dose activity change, negative = inhibition, hits mostly inhibitors | 330,000 compounds, 0.46% hits; calls by dose curve; tested in A549 cells; note: potency is the fitted concentration of half-maximal effect; nearly all actives have a fitted effect of over 30% in size
HCMV antiviral: human cytomegalovirus inhibition | HFF cells, HCMV-luciferase reporter, 72 h; active compounds read low | AID 1259415 | 410,000 compounds, 4.5% hits | activity change, negative = inhibition, % at 57.5 µM; in the data active = activity change below about -60%; inconclusive = no clear call, values can overlap the other calls; inactive = above about -39%
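Steps: HFFs plated, 16 h 37C; compounds added; HCMV-luciferase added to MOI 1 PFU/cell; 72 h 37C; OneGlo reagent, 5 min room temperature; luminescence read, normalized to controls.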
* = called active by the depositor; i = inactive; ? = inconclusive; . = not tested or not shown; ! = a repeat was not active. A selection: hits, their analogues and other compounds. The true share with any hit is near 7.5%. Unless noted, calls come from the whole dose curve; as a rule, active = well fitted curve in the direction sought with a large enough effect; inconclusive = small, poorly fitted or top-dose-only effect, or another doubt; inactive = no such curve, though single readings can be large; an effect the other way counts as inactive or inconclusive. % is set by controls: 0 for no effect and ±100 for the full control effect.

SMILES | Giardia FBPA inh | FMDV antiviral | HCV inh | VACV mCherry inh | VACV Venus inh | HCMV antiviral
Cc1cc(CNC(=O)c2cnn(-c3ncc4c(n3)-c3ccccc3CC4)c2C2CC2)on1 | . | 25% | . | -20% | -9% | .
O=C(NCCc1ccccc1)/C(=C\c1cccc([N+](=O)[O-])c1)NC(=O)c1ccco1 | 8% | -7% | 17% | -14% | -15% | 22
O=[N+]([O-])c1ccc(NC(=S)NCCc2ccccc2)cc1 | -2% | 36% | ? | -24% | ? | -96*
Cc1nn(C)c(C)c1/C=C(/C(=O)C(C)C)n1cncn1 | 5% | -21% | -11% | . | . | 17
Cc1ccc(C(=O)N(CC(C)C)c2c(N)n(Cc3ccccc3)c(=O)[nH]c2=O)o1 | . | -5% | 5% | i | -8% | 15
CCN1CCN(Cc2ccc(NC(=O)c3ccc(C)c(NC(=O)c4cc(-c5ccc(Br)cc5)n[nH]4)c3)cc2C(F)(F)F)CC1 | 0% | -30% | ? | -26% | 10µM* | ?
CCOC(=O)N1CCC(NC(=O)c2cc(C(=O)Nc3ccc(OCC)cc3)ccc2CO)CC1 | 5% | ? | -22% | -25% | -21% | -67*
Cc1ccc(CNC(=O)CCCn2c(=O)c3ccccc3n(CC(=O)C(C)(C)C)c2=O)cc1 | . | 4% | . | -20% | -10% | 9
CCCCSc1nnc2c(n1)OC(c1ccc(Br)s1)N(C(C)=O)c1ccccc1-2 (stereo not given) | . | -23% | . | i | -3% | -2
Cc1cc(C(=O)Nc2ccccc2-c2nc(CNC(=O)c3cscn3)c(C)o2)c(C)o1 | . | 32% | . | -10% | 0% | .
Cc1ccc(C)c(Nc2ccc3nonc3c2[N+](=O)[O-])c1 | -5% | -24% | -4% | . | . | -87*
COc1ccc(OC)c(/C(C)=N/Nc2ccc(C(=O)O)cc2)c1 | 17% | -19% | 24% | -9% | -10% | -96*
COc1cc(C)c(Br)cc1S(=O)(=O)NCc1cccs1 | 15% | 59% | 5% | i | -16% | ?
CN(Cc1ccccc1)C(=O)Cn1c(=O)oc2cc(S(=O)(=O)NCc3ccccc3)ccc21 | 1% | 0% | 14µM* | ? | ? | -71*
CCn1c(=O)sc2cc(NC(=O)c3cccc(OC)c3)ccc21 | . | 21% | . | -2% | 0% | -12
CCN(C(=O)c1ccc(C(C)(C)C)cc1)c1nnc(Cn2nnc3ccccc32)s1 | 4% | ? | 1µM* | ? | ? | -65*
COc1cc(C)c(Br)cc1S(=O)(=O)NCc1ccncc1 | 1% | 23% | ? | -23% | -29% | -76*
Cc1cc(C)c2nc(NC(=O)c3ccc(S(=O)(=O)N4CCc5ccccc54)cc3)sc2c1 | . | ? | . | -12% | -11% | -30
CC(C)c1cc(Br)ccc1OCCN1C(=O)NC(C)(C)C1=O | -15% | -12% | -1% | . | . | -61*
CCCCCCCCCCCCCCCC[n+]1ccccc1 | 8% | 16µM*! | 3.2µM* | 13µM*! | 14µM*! | -98*
CCC1CCCCN1S(=O)(=O)c1ccc(C(=O)N(CCCN(C)C)c2nc3cc4c(cc3s2)OCO4)cc1 (stereo not given) | . | -14% | 13µM* | ? | ? | -17
COc1ccc(-c2nn(-c3ccccc3)cc2/C=N/Nc2ccc3ccccc3n2)cc1OC | 3% | ? | 10µM* | ? | -26% | -26
COc1ccc(CNCC(O)(c2ccccc2)c2ccc(F)cc2)cc1OC (stereo not given) | 3% | ? | 10µM* | 4% | -11% | ?
CCN(CC)S(=O)(=O)c1ccc(NC(=O)c2ccc(NS(C)(=O)=O)cc2)cc1 | 5% | -18% | ? | ? | -16% | -30
Cc1ccc2nc(NNC(=O)c3ccc(S(=O)(=O)N4CCc5ccccc5C4)cc3)sc2c1 | 11% | ? | 2.5µM* | ? | ? | -99*
SMILES | Giardia FBPA inh | FMDV antiviral | HCV inh | VACV mCherry inh | VACV Venus inh | HCMV antiviral
COC(=O)C(c1ccccc1)(c1cn(C)c2ccc(OC)cc12)C(Nc1ccccc1)c1ccccc1 (stereo not given) | . | . | . | . | . | -24
Cc1ccc(C(=O)Nc2cccc(S(=O)(=O)N3CCCCC3)c2)cc1S(=O)(=O)N1CCOCC1 | . | ? | 8.9µM* | . | . | -37
Cc1ccc(-c2cc(C(=O)Nc3nccs3)c3ccccc3n2)c(C)c1 | 1% | ? | 10µM* | i | -16% | -87*
COc1ccc(Cn2c(=O)[nH]c3cc(C(=O)N4CCN(c5cc(C)ccc5C)CC4)ccc3c2=O)cc1 | . | -21% | . | ? | -22% | -12
Cc1cccc(N2CCN(C(=O)COc3ccc4c(C)cc(=O)oc4c3C)CC2)c1C | . | ? | 10µM* | -26% | -24% | -34
CCOc1ccc2nc(N3CCC(C(=O)N4CCN(c5ccccn5)CC4)CC3)sc2c1 | 0% | 14µM* | 6.3µM* | . | . | .
COc1ccccc1CNc1ncnc2nc[nH]c12 | -10% | ? | 0% | 3.5µM*! | ? | 19
CCc1ccc(S(=O)(=O)Nc2c(C)nn(C)c2C)cc1 | 3% | ? | 13µM* | . | . | -69*
NCc1ccccc1CS(=O)(=O)N1CCOCC1 | . | -6% | -3% | . | . | -19
COc1ccccc1-c1nc2c(c(SCC(=O)Nc3ccc(C)c(C)c3)n1)Cc1c(CO)cnc(C)c1O2 | . | -27% | . | -16% | -15% | -76*
O=C(O)CCC(=O)NNC(=O)COc1ccc(Cl)cc1Cl | 7% | 10% | -22% | -15% | -14% | -79*
CC1Cc2cc(/C(O)=C3/C(=O)C(=O)N(CCCn4ccnc4)C3c3ccc(F)cc3)ccc2O1 (stereo not given) | -5% | 7% | 29% | -20% | 4% | -9
CCOCCCN(C(=O)c1snc(C(N)=O)c1N)C(C(=O)NC1CCCC1)c1ccc(F)cc1 (stereo not given) | 8% | -2% | ? | -16% | -16% | 16
CCC(C(=O)Nc1ccccc1OC)n1nc(C)c2sc3ccccc3c2c1=O (stereo not given) | . | -20% | . | -17% | -12% | 3
O=C1OCC/C1=C\c1ccc2c(c1)OCO2 | 3% | -1% | 11% | -11% | -23% | 19
CCCCCCCCOc1ccc(C(=O)O)cc1 | . | 6% | 6.3µM* | -20% | -16% | 18
C=CCNCc1ccc(C(=O)NCCCCCCC)cc1[N+](=O)[O-] | . | -9% | ? | -5% | -17% | 24
Cc1ccc(C(C)C)c(OCCCN2C(=O)NC(C)(C)C2=O)c1 | -4% | -24% | -12% | . | . | -8
COc1ccc(CNC(=O)Nc2nnc([C@H]3C[C@H](O)[C@@H](CO)O3)s2)cc1 | . | -16% | . | -2% | 3% | -97*
CC(c1ccccc1C(O)(c1ccccc1)c1ccccc1)N(C)C (stereo not given) | 4% | -14% | 6% | i | -9% | -69*
Cc1ccc(C(=O)NCCc2nnc3n2CCN(Cc2ccnc4ccccc24)CC3)c(C)c1 | . | -7% | . | -13% | -14% | .
